From PubChem BioAssay
For some assays here: Entries with a potency or affinity are not part of this list. Active and inactive are the calls of the source. Unless noted, how the calls were made is not given here.

Target: Protein kinase 7 (PK7), Plasmodium falciparum 3D7 (PF3D7_0213400) (UniProt Q7YTF7)
Experiment: inhibition of Plasmodium PK7 catalytic activity – biochemical, TCAMS antimalarial set, Kinase-Glo luminescence (AID 1159587)
Details: recombinant PfPK7, Kinase-Glo ATP depletion luminescence

Sequence of Protein kinase 7 (PK7), Plasmodium falciparum 3D7 (PF3D7_0213400) (Q7YTF7 1-343): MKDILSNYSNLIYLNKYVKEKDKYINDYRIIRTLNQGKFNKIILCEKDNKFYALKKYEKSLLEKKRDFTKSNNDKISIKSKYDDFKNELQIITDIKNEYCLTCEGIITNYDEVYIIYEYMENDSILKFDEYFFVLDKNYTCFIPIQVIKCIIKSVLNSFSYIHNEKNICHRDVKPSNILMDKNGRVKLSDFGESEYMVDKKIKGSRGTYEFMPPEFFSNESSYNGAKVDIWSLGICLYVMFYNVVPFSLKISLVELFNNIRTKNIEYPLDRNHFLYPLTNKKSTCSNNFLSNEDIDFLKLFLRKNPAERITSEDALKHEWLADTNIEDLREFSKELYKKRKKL

Q: How did the outcome turn out when `O=C(/C=C/c1ccc(Cl)c(Cl)c1)NCCCCCN1CCC(NC(=O)Nc2ccc(Cl)c(C(F)(F)F)c2)CC1` was run?
A: inactive

Q: How did the outcome turn out when `Cc1cc(CNCCCCCNCc2ccc(Cl)cc2)ccc1O` was run?
A: inactive

Q: `O=C(Nc1ccc(F)cc1)NC1CCN(c2ccnc3cc(Cl)ccc23)CC1` was tested. Which outcome did it give?
A: inactive

Q: `COc1cc(OC)c(NC(=O)C2c3ccccc3C(=O)N(C)C2c2cccs2)cc1Cl` (stereo not given) was tested. Which outcome did it give?
A: inactive

Q: `Cc1[nH]cc(Br)c(=O)c1-c1ccc(Oc2ccccc2)cc1` was tested. Which outcome did it give?
A: inactive

Q: Which outcome does the source give for `COc1ccc2nccc([C@@H](O)CN3CCC(NCc4ccc5c(c4)NC(=O)C(C)(C)O5)CC3)c2c1` here?
A: inactive

Q: For `CCCN1CCN(c2cc(S(=O)(=O)Nc3ccc(C(=O)NCc4cccc(C(F)(F)F)c4)cc3)ccc2OC)CC1`, which outcome is on record?
A: inactive

Q: Which outcome does the source give for `CC(C)CNCc1cccc(-c2cccc(CN(CCCN3CCN(C)CC3)C(=O)Nc3ccccc3)c2)c1` here?
A: inactive

Q: Which outcome does the source give for `C=CCOC(=O)N1CCC(CNCc2cccc(-c3ccc(-c4nc5c(C)cccc5[nH]4)s3)c2)C1` (stereo not given) here?
A: inactive

Q: For `Cc1nc2ccc3ccc(CNc4ccc5c(c4)CN([C@H](CCC(=O)O)C(=O)O)C5=O)cc3c2c(=O)[nH]1`, which outcome is on record?
A: inactive

Q: With `O=C(CN(c1cccc(C(F)(F)F)c1)S(=O)(=O)c1ccc(Cl)cc1)NCCC(c1ccccc1)c1ccccc1` as the compound, how does the outcome read?
A: inactive

Q: For `CCOc1ccc(-c2nc(NC(=O)COc3ccc(OC)cc3)sc2C)cc1`, which outcome is on record?
A: inactive

Q: With `CC(=O)Nc1csc(-c2cnc(/C=C(\C)C[C@@H]3OC[C@H](C[C@@H]4O[C@H]4[C@@H](C)[C@H](C)O)[C@@H](O)[C@H]3O)o2)c1` as the compound, how does the outcome read?
A: inactive

Q: Which outcome does the source give for `NC(N)=NN=Cc1ccc2ccc3ccccc3c2c1` here?
A: inactive

Q: For `COc1cccc(C(=O)Nc2ccc(S(=O)(=O)c3cc4c(cc3OC)CCN(C)CC4)cc2)c1`, which outcome is on record?
A: inactive

Q: With `CCOc1ccc(-c2nonc2NC(=O)c2ccc(F)cc2)cc1OCC` as the compound, how does the outcome read?
A: inactive

Q: With `CC(C)CCNC(=O)C1Cc2c([nH]c3cc(Br)ccc23)C2(CCN(Cc3ccccc3)CC2)N1` (stereo not given) as the compound, how does the outcome read?
A: inactive

Q: How did the outcome turn out when `c1ccc2ncc(CNCCCCCCCCNCc3cnc4ccccc4c3)cc2c1` was run?
A: inactive

Q: `Cc1cc(N(C)C)nc(Nc2ccc(NC(=O)c3c(F)cccc3F)cc2)n1` was tested. Which outcome did it give?
A: inactive

Q: `O=C(c1ccccc1F)N(Cc1ccc(Cl)cc1)c1ccccn1` was tested. Which outcome did it give?
A: inactive

Q: With `N#Cc1ccc(C=Cc2nccc3c2[nH]c2ccccc23)cc1` as the compound, how does the outcome read?
A: inactive

Q: `N#Cc1ccc(CN2CCCN(c3ccc(NC(=O)c4ccc(F)cc4)cc3)CC2)cc1` was tested. Which outcome did it give?
A: inactive

Q: Which outcome does the source give for `N#Cc1cccc(C(=O)Nc2cccc(-c3ccc(CN4CCCC4)cc3)c2)c1` here?
A: inactive

Q: How did the outcome turn out when `CN(C(=O)NCCc1ccccc1)C1CCN(CCCCCNC(=O)/C=C/c2ccc(Cl)c(Cl)c2)CC1` was run?
A: inactive

Q: With `COc1ccccc1-n1ccnc1SCC(=O)Nc1cc(C(F)(F)F)ccc1Cl` as the compound, how does the outcome read?
A: inactive

Q: With `O=C(O)/C=C/c1cccc(F)c1F` as the compound, how does the outcome read?
A: inactive

Q: For `Cc1cc(N[C@@H](Cc2ccccc2)C(=O)NCc2cccc(F)c2)nc(NCCc2cccs2)n1`, which outcome is on record?
A: inactive

Q: How did the outcome turn out when `CCc1ccc(CN2CCC(CNC(=O)c3cc(-c4ccccc4Cl)cs3)C2)cc1` (stereo not given) was run?
A: inactive

Q: For `COc1cccc(-c2ccc3c(-c4cccc(S(C)(=O)=O)c4)cnc(N)c3c2)c1`, which outcome is on record?
A: inactive

Q: How did the outcome turn out when `COc1ccc2c(NN=Cc3ccc(N(C)C)cc3)ccnc2c1` was run?
A: inactive

Q: How did the outcome turn out when `CCCc1cn2c3c(cc(C(=O)N[C@@H](Cc4ccccc4)[C@H](O)CNC4CCCCC4)cc13)N(C)S(=O)(=O)CC2` was run?
A: inactive

Q: Which outcome does the source give for `Cc1cccc2[nH]c(-c3cccc(-c4cccc(NC(=O)CNC(=O)c5ccc(O)cc5)c4)c3)nc12` here?
A: inactive

Q: With `NC1CCN(CCNCc2cccc(-c3ccc(-c4nc5ccc(F)cc5[nH]4)cc3)c2)C1` (stereo not given) as the compound, how does the outcome read?
A: inactive

Q: How did the outcome turn out when `OC1CCCN(Cc2cccc(-c3ccc(-c4nc5ccc(C(F)(F)F)cc5[nH]4)cc3)c2)C1` (stereo not given) was run?
A: inactive

Q: With `COc1ccc(CNC2Cc3ccccc3C2)cc1-c1ccc(S(=O)(=O)NCCN2CCCC2)cc1` as the compound, how does the outcome read?
A: inactive

Q: `OC(CNCc1ccccc1Oc1ccccc1)c1cc(Br)cs1` (stereo not given) was tested. Which outcome did it give?
A: inactive

Q: Which outcome does the source give for `CNc1nc(NN=Cc2cc3c(cc2[N+](=O)[O-])OCO3)nc(Nc2cccc(C(F)(F)F)c2)n1` here?
A: inactive

Q: Which outcome does the source give for `Cc1cc(CNCC(CCNc2cc(=O)c3ccccc3[nH]2)NCc2cc(Br)cc(Br)c2)oc1C` (stereo not given) here?
A: inactive

Q: Which outcome does the source give for `CCc1cn2c3c(cc(C(=O)N[C@@H](Cc4ccccc4)[C@H](O)CNC4CCC4)cc13)N(C)S(=O)(=O)CC2` here?
A: inactive

Q: With `O=C(Nc1ccc(C(F)(F)F)cc1)c1ccc(S(=O)(=O)NC2CCN(Cc3ccccc3)C2)cc1` (stereo not given) as the compound, how does the outcome read?
A: inactive

Target: Calcium-dependent protein kinase 4 (Plasmodium falciparum (isolate 3D7)) (UniProt Q8IBS5)
Experiment: PfCDPK4 kinase inhibitors, biochemical, TCAMS library (AID 1159588; cut-off not given, nearly all actives have IC50 up to about 0.91 µM)
Details: recombinant PfCDPK4, Kinase-Glo ATP depletion luminescence

Sequence of Calcium-dependent protein kinase 4 (Plasmodium falciparum (isolate 3D7)) (Q8IBS5 whole entry, looked up): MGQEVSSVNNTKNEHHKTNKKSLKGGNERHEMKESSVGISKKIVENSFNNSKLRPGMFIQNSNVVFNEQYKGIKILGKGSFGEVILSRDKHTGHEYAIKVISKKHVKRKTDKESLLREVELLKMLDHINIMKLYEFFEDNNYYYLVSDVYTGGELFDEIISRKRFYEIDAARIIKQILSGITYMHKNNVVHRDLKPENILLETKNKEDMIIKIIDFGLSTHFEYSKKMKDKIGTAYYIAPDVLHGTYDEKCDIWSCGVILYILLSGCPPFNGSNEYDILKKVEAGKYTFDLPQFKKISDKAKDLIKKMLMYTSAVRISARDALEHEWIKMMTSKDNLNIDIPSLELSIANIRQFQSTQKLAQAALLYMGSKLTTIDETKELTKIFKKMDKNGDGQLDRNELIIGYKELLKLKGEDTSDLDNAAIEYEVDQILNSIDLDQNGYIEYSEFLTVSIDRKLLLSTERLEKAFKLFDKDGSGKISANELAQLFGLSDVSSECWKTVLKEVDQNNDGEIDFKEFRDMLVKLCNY

Q: For `O=C(/C=C/c1ccc(Cl)c(Cl)c1)NCCCCCN1CCC(NC(=O)Nc2ccc(Cl)c(C(F)(F)F)c2)CC1`, which outcome is on record?
A: inactive

Q: `Cc1cc(CNCCCCCNCc2ccc(Cl)cc2)ccc1O` was tested. Which outcome did it give?
A: inactive

Q: How did the outcome turn out when `O=C(Nc1ccc(F)cc1)NC1CCN(c2ccnc3cc(Cl)ccc23)CC1` was run?
A: inactive

Q: How did the outcome turn out when `COc1cc(OC)c(NC(=O)C2c3ccccc3C(=O)N(C)C2c2cccs2)cc1Cl` (stereo not given) was run?
A: inactive

Q: For `Cc1[nH]cc(Br)c(=O)c1-c1ccc(Oc2ccccc2)cc1`, which outcome is on record?
A: inactive

Q: `COc1ccc2nccc([C@@H](O)CN3CCC(NCc4ccc5c(c4)NC(=O)C(C)(C)O5)CC3)c2c1` was tested. Which outcome did it give?
A: inactive

Q: Which outcome does the source give for `CCCN1CCN(c2cc(S(=O)(=O)Nc3ccc(C(=O)NCc4cccc(C(F)(F)F)c4)cc3)ccc2OC)CC1` here?
A: inactive

Q: With `CC(C)CNCc1cccc(-c2cccc(CN(CCCN3CCN(C)CC3)C(=O)Nc3ccccc3)c2)c1` as the compound, how does the outcome read?
A: inactive

Q: How did the outcome turn out when `C=CCOC(=O)N1CCC(CNCc2cccc(-c3ccc(-c4nc5c(C)cccc5[nH]4)s3)c2)C1` (stereo not given) was run?
A: inactive

Q: With `Cc1nc2ccc3ccc(CNc4ccc5c(c4)CN([C@H](CCC(=O)O)C(=O)O)C5=O)cc3c2c(=O)[nH]1` as the compound, how does the outcome read?
A: inactive

Q: How did the outcome turn out when `O=C(CN(c1cccc(C(F)(F)F)c1)S(=O)(=O)c1ccc(Cl)cc1)NCCC(c1ccccc1)c1ccccc1` was run?
A: inactive

Q: Which outcome does the source give for `CCOc1ccc(-c2nc(NC(=O)COc3ccc(OC)cc3)sc2C)cc1` here?
A: inactive

Q: With `CC(=O)Nc1csc(-c2cnc(/C=C(\C)C[C@@H]3OC[C@H](C[C@@H]4O[C@H]4[C@@H](C)[C@H](C)O)[C@@H](O)[C@H]3O)o2)c1` as the compound, how does the outcome read?
A: inactive

Q: Which outcome does the source give for `NC(N)=NN=Cc1ccc2ccc3ccccc3c2c1` here?
A: inactive

Q: How did the outcome turn out when `COc1cccc(C(=O)Nc2ccc(S(=O)(=O)c3cc4c(cc3OC)CCN(C)CC4)cc2)c1` was run?
A: inactive

Q: Which outcome does the source give for `CCOc1ccc(-c2nonc2NC(=O)c2ccc(F)cc2)cc1OCC` here?
A: inactive

Q: `CC(C)CCNC(=O)C1Cc2c([nH]c3cc(Br)ccc23)C2(CCN(Cc3ccccc3)CC2)N1` (stereo not given) was tested. Which outcome did it give?
A: inactive

Q: For `c1ccc2ncc(CNCCCCCCCCNCc3cnc4ccccc4c3)cc2c1`, which outcome is on record?
A: inactive

Q: How did the outcome turn out when `Cc1cc(N(C)C)nc(Nc2ccc(NC(=O)c3c(F)cccc3F)cc2)n1` was run?
A: inactive

Q: With `O=C(c1ccccc1F)N(Cc1ccc(Cl)cc1)c1ccccn1` as the compound, how does the outcome read?
A: inactive

Q: Which outcome does the source give for `N#Cc1ccc(C=Cc2nccc3c2[nH]c2ccccc23)cc1` here?
A: inactive

Q: `N#Cc1ccc(CN2CCCN(c3ccc(NC(=O)c4ccc(F)cc4)cc3)CC2)cc1` was tested. Which outcome did it give?
A: inactive

Q: For `N#Cc1cccc(C(=O)Nc2cccc(-c3ccc(CN4CCCC4)cc3)c2)c1`, which outcome is on record?
A: inactive

Q: For `CN(C(=O)NCCc1ccccc1)C1CCN(CCCCCNC(=O)/C=C/c2ccc(Cl)c(Cl)c2)CC1`, which outcome is on record?
A: inactive

Q: With `COc1ccccc1-n1ccnc1SCC(=O)Nc1cc(C(F)(F)F)ccc1Cl` as the compound, how does the outcome read?
A: inactive

Q: `O=C(O)/C=C/c1cccc(F)c1F` was tested. Which outcome did it give?
A: inactive

Q: Which outcome does the source give for `Cc1cc(N[C@@H](Cc2ccccc2)C(=O)NCc2cccc(F)c2)nc(NCCc2cccs2)n1` here?
A: inactive

Q: With `CCc1ccc(CN2CCC(CNC(=O)c3cc(-c4ccccc4Cl)cs3)C2)cc1` (stereo not given) as the compound, how does the outcome read?
A: inactive

Q: How did the outcome turn out when `COc1cccc(-c2ccc3c(-c4cccc(S(C)(=O)=O)c4)cnc(N)c3c2)c1` was run?
A: inactive

Q: Which outcome does the source give for `COc1ccc2c(NN=Cc3ccc(N(C)C)cc3)ccnc2c1` here?
A: inactive

Q: How did the outcome turn out when `CCCc1cn2c3c(cc(C(=O)N[C@@H](Cc4ccccc4)[C@H](O)CNC4CCCCC4)cc13)N(C)S(=O)(=O)CC2` was run?
A: inactive

Q: Which outcome does the source give for `Cc1cccc2[nH]c(-c3cccc(-c4cccc(NC(=O)CNC(=O)c5ccc(O)cc5)c4)c3)nc12` here?
A: inactive

Q: `NC1CCN(CCNCc2cccc(-c3ccc(-c4nc5ccc(F)cc5[nH]4)cc3)c2)C1` (stereo not given) was tested. Which outcome did it give?
A: inactive

Q: With `OC1CCCN(Cc2cccc(-c3ccc(-c4nc5ccc(C(F)(F)F)cc5[nH]4)cc3)c2)C1` (stereo not given) as the compound, how does the outcome read?
A: inactive

Q: `COc1ccc(CNC2Cc3ccccc3C2)cc1-c1ccc(S(=O)(=O)NCCN2CCCC2)cc1` was tested. Which outcome did it give?
A: inactive

Q: With `OC(CNCc1ccccc1Oc1ccccc1)c1cc(Br)cs1` (stereo not given) as the compound, how does the outcome read?
A: inactive

Q: How did the outcome turn out when `CNc1nc(NN=Cc2cc3c(cc2[N+](=O)[O-])OCO3)nc(Nc2cccc(C(F)(F)F)c2)n1` was run?
A: inactive

Q: Which outcome does the source give for `Cc1cc(CNCC(CCNc2cc(=O)c3ccccc3[nH]2)NCc2cc(Br)cc(Br)c2)oc1C` (stereo not given) here?
A: inactive

Q: How did the outcome turn out when `CCc1cn2c3c(cc(C(=O)N[C@@H](Cc4ccccc4)[C@H](O)CNC4CCC4)cc13)N(C)S(=O)(=O)CC2` was run?
A: inactive

Q: For `O=C(Nc1ccc(C(F)(F)F)cc1)c1ccc(S(=O)(=O)NC2CCN(Cc3ccccc3)C2)cc1` (stereo not given), which outcome is on record?
A: inactive
